Measured values published in PubChem BioAssay.
Where “and” joins values, the source holds several entries; their conditions need not be identical. Equal values may be shown once. Calls of active or inactive are those of the source. Unless noted, no stated cut-off is given here; in the data, active means inhibition above about 80%; inactive means the rest.

Columns and labels:
[1] = modifiers of HSF1 nuclear foci, imaging, Selleck Cancer Library (AID 1347162; in the data active means plate-normalised HSF1 focus index below about 0.46); settings: human cells, at 10 µM; SSMD: measured here: HSF1 foci SSMD mean; cell count: measured here: cell number; plate-normalised HSF1 focus index: stronger effect = lower value
[2] = tested on: Neuropilin-2 / VEGF-C interaction (human); assay: inhibitors of NRP2–VEGF-C binding, biochemical, microplate binding format, z-score (AID 743281; call rule not given here); settings: microplate NRP2/VEGF-C binding assay; stronger effect = lower value
[3] = inhibitors of Cryptococcus chitosan production, flow cytometry, Cibacron Brilliant Red staining (AID 1347148; call rule not given here;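 further: compound exposure lasted three days at 37 degrees C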); settings: Cryptococcus neoformans chitosan, stronger effect = lower value; at 10 µM unless noted
[4] = LFS_MB_1R medulloblastoma cell growth inhibition, synergistic combos for chromothripsis tumors, cisplatin or BGB combos (AID 1671452); settings: LFS_MB_1R medulloblastoma cells, stronger effect = higher value;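 further: cells exposed for 96 hours before readout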
[5] = CRL2098 osteosarcoma cell growth inhibition, synergistic combos for chromothripsis tumors, BGB or cisplatin IC20 combos (AID 1671454); settings: CRL2098 osteosarcoma cells, drug combinations, stronger effect = higher value;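 further: cells exposed for 96 h before readout; 0% = vehicle DMSO and 100% = killing by high DMSO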
[6] = HD-MB03 medulloblastoma cell growth inhibition, synergistic combos for chromothripsis tumors, BGB or cisplatin IC20 combos (AID 1671455; in the data active means inhibition above about 83%;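 further: 0% = vehicle DMSO and 100% = high DMSO as cytotoxic control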); settings: HD-MB03 medulloblastoma cells, stronger effect = higher value
[7] = UWB1.289 ovarian carcinoma cell growth inhibition, synergistic combos for chromothripsis tumors, BGB or cisplatin combos (AID 1671456); settings: UWB1.289 ovarian carcinoma cells, stronger effect = higher value;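 further: cells exposed to compound for four days; 0% = vehicle DMSO and 100% = killing by high DMSO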
[8] = LFS_MB_2R medulloblastoma cell growth inhibition, synergistic combos for chromothripsis tumors, cisplatin combos (AID 1671457); settings: LFS_MB_2R medulloblastoma cells, stronger effect = higher value;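 further: cells exposed to compound for four days before readout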
[9] = MDA-MB-436 breast carcinoma cell growth inhibition, synergistic combos for chromothripsis tumors, BGB or cisplatin combos (AID 1671458; call rule not given here;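 further: cells exposed for 96 hours; 0% = vehicle DMSO and 100% = killing by high DMSO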); settings: MDA-MB-436 breast carcinoma growth inhibition, drug combinations, stronger effect = higher value
[10] = UWB1.289_BRCA1 ovarian cancer growth, cell-based, BGB or cisplatin combinations (AID 1671459); settings: UWB1.289 BRCA1 ovarian carcinoma, drug combinations, stronger effect = higher value
[11] = human astrocyte viability loss, single and combined drugs, cytotoxicity control for chromothriptic childhood tumor combination screen, cell-based, BGB or cisplatin IC20 combos (AID 1671460); settings: Human astrocytes, drug combinations, stronger effect = higher value;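 further: cells exposed to compounds for 96 hours before viability readout; 0% = vehicle and 100% = killing control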
[12] = growth inhibition of BT084 medulloblastoma cells, cell-based, ICGC_MB145, cisplatin and BGB IC40 combos (AID 1671461); settings: drug combinations, stronger effect = higher value;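 further: cells exposed to drugs for 96 hours; 0% = vehicle DMSO and 100% = high DMSO full killing control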
[13] = growth inhibition of RCMB18 medulloblastoma cells, cell-based, cisplatin and BGB IC40 combos (AID 1671462); settings: stronger effect = higher value;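 further: cells exposed to compound for four days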
[14] = growth inhibition of CRL1545 osteosarcoma cells, cell-based, cisplatin and BGB IC20 combos (AID 1671464); settings: stronger effect = higher value;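 further: cells exposed to compound for 96 hours before readout; 0% = vehicle DMSO and 100% = high DMSO killing control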
[15] = measured here: combination with cisplatin, at 0.5 µM
[16] = measured here: combination with cisplatin, at 5 µM

## Cc1ccc(-n2nc(C(C)(C)C)cc2NC(=O)Nc2ccc(OCCN3CCOCC3)c3ccccc23)cc1
[1]
  SSMD: 3.54
  cell count: 7570
  plate-normalised HSF1 focus index: 1.13 (inactive)

## COC(=O)C1=C(C)NC(C)=C(C(=O)OC)C1c1ccccc1[N+](=O)[O-]
[2]
  z-score: -0.452 (inactive)
[3]
  fold fluorescence: 3.72 [at 144.4 µM] (inactive)

## CCn1cc(C(=O)O)c(=O)c2ccc(C)nc21
[4]; at 0.5 µM
  inhibition: -19% (inactive) and -13.7% (inactive)
[4]; measured here: combination with BGB IC40, at 0.05 µM
  inhibition: -21.7% and -0.433%
[4]; [15]
  inhibition: -30.2% and 15.7%
[4]; [16]
  inhibition: -1.32% and 14.5%
[5]; at 0.5 µM
  inhibition: -8.42% (inactive) and -27% (inactive)
[5]; measured here: combination with BGB at IC20, at 0.5 µM
  inhibition: -13.8% and -3.06%
[5]; measured here: combination with cisplatin at IC20, at 0.5 µM
  inhibition: 2.7% and -23.8%
[6]; at 0.5 µM
  inhibition: -1.5% (inactive) and -3.12% (inactive)
[6]; measured here: combo with BGB at IC20, at 0.5 µM
  inhibition: -0.571% and -10.6%
[6]; measured here: combo with cisplatin at IC20, at 0.5 µM
  inhibition: -1.78% and 8.77%
[7]; at 0.5 µM
  inhibition: 13.8% (inactive) and -1.94% (inactive)
[7]; measured here: inhibition with BGB combination, at 0.05 µM
  inhibition: -3.65% and -15.7%
[7]; measured here: inhibition with cisplatin combination, at 0.05 µM
  inhibition: 2.92% and -1.74%
[8]; at 0.5 µM
  inhibition: 5.5% (inactive) and -20.2% (inactive)
[8]; [15]
  inhibition: 1.69% and -14.8%
[8]; [16]
  inhibition: 8.3% and -22.4%
[9]; at 0.5 µM
  inhibition: -9.6% (inactive) and -19.2% (inactive)
[9]; measured here: BGB combination, at 0.5 µM
  inhibition: -10.5% and -16.3%
[9]; measured here: BGB combination, at 5 µM
  inhibition: -0.497% and -4.71%
[9]; measured here: cisplatin combination, at 0.5 µM
  inhibition: -19.6% and -33.6%
[9]; measured here: cisplatin combination, at 5 µM
  inhibition: -0.491% and -16.4%
[10]; BGB combination, concentration series, at 5 µM
  inhibition: 11.3% and 18.4%
[10]; at 0.5 µM
  inhibition: 11% (inactive) and -9.48% (inactive)
[10]; cisplatin combination, concentration series, at 5 µM
  inhibition: 7.14% and -4.85%
[11]; at 0.5 µM
  inhibition: 1.03% (inactive) and 6.47% (inactive)
[11]; measured here: combo with BGB IC20, at 0.5 µM
  inhibition: -4.36% and 3.89%
[11]; measured here: combo with cisplatin IC20, at 0.5 µM
  inhibition: 17.2% and 0.487%
[12]; at 0.5 µM
  inhibition: -9.05% (inactive) and -29.1% (inactive)
[12]; cisplatin combination, at 0.5 µM
  inhibition: -8.44% and -23.5%
[12]; cisplatin combination, at 5 µM
  inhibition: -55.2% and -59.3%
[12]; measured here: BGB IC40 combination 0.05 uM, at 0.05 µM
  inhibition: 10.8% and -9.88%
[12]; single agent, at 5 µM
  inhibition: -16.7% and -23%
[13]; at 0.5 µM
  inhibition: 1.01% (inactive) and -9.08% (inactive)
[13]; cisplatin combo, at 5 µM
  inhibition: 0.823% and 3.11%
[13]; measured here: BGB IC40 combination, at 0.05 µM
  inhibition: 11.9% and -0.784%
[13]; [15]
  inhibition: -11.3% and -2.66%
[13]; single agent, at 5 µM
  inhibition: -12.4% and -29.6%
[14]; at 0.5 µM
  inhibition: -14.9% (inactive) and -26.1% (inactive)
[14]; measured here: with BGB IC20 combination, at 0.5 µM
  inhibition: -12.1% and -5.6%
[14]; measured here: with cisplatin IC20 combination, at 0.5 µM
  inhibition: -16.3% and -36.4%
[14]; single agent, at 0.05 µM
  inhibition: -17.6% and 10%
[14]; single agent, at 5 µM
  inhibition: 0.11% and -3.86%

## CC(C)n1c(/C=C/[C@@H](O)C[C@@H](O)CC(=O)O)c(-c2ccc(F)cc2)c2ccccc21
[1]
  SSMD: 2.42
  cell count: 6600
  plate-normalised HSF1 focus index: 1.13 (inactive)

## O=S(=O)(c1cccc2cnccc12)N1CCCNCC1
[3]
  fold fluorescence: 2.56 [at 137.3 µM] (active)

## Clc1ccccc1CN1CCc2sccc2C1
[2]
  z-score: 0.918 (inactive)

## CN1[C@@H]2CC(OC(=O)[C@H](CO)c3ccccc3)C[C@H]1[C@@H]1O[C@@H]12 (some centres undefined)
[2]
  z-score: -0.461 (inactive)

## C[N+]1(C)CCC(OC(=O)C(O)(c2ccccc2)C2CCCC2)C1 (centres undefined)
[2]
  z-score: -0.121 (inactive)
